# NALP1 inh: blocks the NALP1 inflammasome reconstituted in yeast; 280,000 tested, 0.61% active; inhibition, % at 10 µM; S. cerevisiae NALP1/ASC/caspase-1 growth, X-gal OD620, 72 h; AID 2071; in the data active = inhibition mostly above about 24%, no sharp cut-off; inactive = mostly below about 32%
# TIM10 inh: growth inhibitors of TIM10 yeast strain | S. cerevisiae TIM10 strain growth, BacTiter-Glo luminescence, 24 h | AID 463195 | 330,000 tested, 1.4% active | inhibition, % at 10 µM;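 active = inhibition of 40% or more at the single tested concentration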;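 note: wild-type TIM10 isogenic control strain grown at permissive 25 °C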
# tim10-1 inh: tim10-1 yeast growth inhibition; S. cerevisiae tim10-1 ts strain growth, BacTiter-Glo, 24 h; inhibition, % at 20 µM; 330,000 tested, 2.2% active; AID 463190;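 active = inhibition of at least 40%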;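 note: mutant grown at 25 °C; 0% = DMSO wells with yeast and 100% = wells holding no yeast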
# tim23-1 inh: growth inhibitors of tim23-1 mutant yeast. S. cerevisiae tim23-1 growth, BacTiter-Glo luminescence, 24 h. inhibition, % at 20 µM. 330,000 tested, 1.3% active. AID 463212;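 active = growth inhibition of the mutant yeast at or above 50%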;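 note: temperature-sensitive mutant grown at 25 °C; plate controls were DMSO-treated mutant yeast for no effect and medium wells lacking yeast for full effect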
# NLRP3 yeast inh: blocks the NALP3 inflammasome reconstituted in yeast; 330,000 tested, 0.39% active; inhibition, % at 10 µM; Yeast reconstituted NLRP3/ASC/caspase-1, beta-gal luminescence, 24 h;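 active = inhibition of 50% or more; inactive = inhibition below 50%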;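 note: plate controls were induced DMSO wells for no effect and uninduced yeast grown without galactose for full effect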
# NALP3 yeast conf: confirmation of NALP3 inhibitors in yeast; shares compounds with NLRP3 yeast inh; yeast expressing human NALP3, luminescence; inhibition, % at 10 µM; 1,300 tested, 81% active; in the data active = inhibition above about 48%
# Casp1 ASC ctr: active in yeast caspase-1-ASC counter-screen for NALP3 inhibitors. shares compounds with NLRP3 yeast inh. yeast expressing Caspase-1-ASC, luminescence counter screen. inhibition, % at 10 µM. 1,000 tested, 66% active. AID 488784
# NALP3 retest: yeast NALP3 inhibition, confirmed on retest | shares compounds with NLRP3 yeast inh | yeast expressing human NALP3, luminescence read-out | inhibition, % at 10 µM | 1,000 tested, 53% active
# Numbers without * were called inactive; . = not tested or not shown. Compounds with a hit are over-represented: about 4% of the library has one in this group of screens. Cut-off read from the data, not from the text of the source, unless noted: active = inhibition above about 50%; inactive = the rest.
SMILES,NALP1 inh,TIM10 inh,tim10-1 inh,tim23-1 inh,NLRP3 yeast inh,NALP3 yeast conf,Casp1 ASC ctr,NALP3 retest
O=C(c1ccc(F)cc1)n1ccc(-c2cnc(-c3ccccc3)s2)n1,5,1,-6,19,73*,57*,12,-1
O=C(COC(=O)c1cccc(NS(=O)(=O)/C=C/c2ccccc2)c1)Nc1ccccc1OC(F)F,18,14,23,20,8,.,.,.
Clc1ccc(C2Nc3cccc4cccc(c34)N2)cc1,24,11,11,33,23,.,.,.
Cc1nc2cc(C(=O)OCC(=O)NC3CCS(=O)(=O)C3)ccc2n1-c1ccccc1 (centres undefined),7,-3,3,6,24,.,.,.
COC(=O)c1ccc(COc2ccccc2/C=C(\C#N)C(=O)NC(C)C)cc1,2,26,39,21,10,.,.,.
CCN(CC)S(=O)(=O)c1ccc(/C=C/C(=O)O)cc1,-14,-10,14,13,-3,.,.,.
Oc1ccccc1-c1cc(-c2ccccc2)no1,18,-19,-55,35,55*,60*,59*,56*
N#CCN(CC#N)C(=O)C1c2ccccc2Oc2ccccc21,.,3,2,5,19,.,.,.
O=C(Nc1ccncc1)Nc1cc(Cl)ccc1Cl,-12,-1,7,18,16,.,.,.
CCOc1cc(/C=N/Nc2cc(C)nc(-n3nc(C)cc3C)n2)ccc1O,5,-4,13,5,77*,54*,19,36
C/C(=N\N1CCN(c2ccc(Cl)cc2)CC1)c1ccco1,45,6,8,22,-2,.,.,.
COc1ccc(C)cc1NC(=O)C1CCN(S(=O)(=O)c2ccc3c(c2)C(C)(C)C(=O)N3C)CC1,-3,-1,15,-6,80*,47,15,17
OC1CCN(c2cc(-c3ccccc3)nc3cc(-c4ccc(F)cc4)nn23)CC1,1,32,31,16,21,.,.,.
O=S(=O)(c1ccc(SCCOc2ccc(Cl)cc2)nc1)N1CCCC1,.,15,23,42,-14,.,.,.
O=S(=O)(c1ccc(Br)s1)N1CCN(c2ccc(F)cc2)CC1,-37,-3,20,22,55*,65*,27,27
COC(=O)CNc1cc(S(=O)(=O)N2CCCCC2)ccc1Oc1ccc(C(=O)OC)cc1,31,1,13,29,66*,70*,39,29
Cc1cc(C)c2c(CN3CCCCC3)cc(=O)oc2c1,10,4,11,6,14,.,.,.
CCN(CC)S(=O)(=O)c1ccc2nc(SC)sc2c1,17,1,-2,27,75*,82*,73*,66*
COC(=O)CSc1nc2cc3c(cc2cc1C)OCCO3,0,36,30,33,69*,73*,80*,71*
CN(C)c1ccc(N=Nc2cccc3ccoc23)cc1,9,19,28,20,60*,68*,45,41
O=C(N[C@@H](Cc1ccccc1)c1nc2ccccc2[nH]1)c1cc([N+](=O)[O-])ccc1Cl,25,9,21,12,4,.,.,.
Cc1nc(SCC(=O)NC2CCCC2)c2c(C)c(C)sc2n1,15,-7,2,18,54*,56*,38,29
COc1ccc(C(=O)NC2CC2)cc1OC1CCN(Cc2cc(C)c(C)cc2C)CC1,10,3,13,16,14,.,.,.
CCc1cc(C(=O)Nc2ccccc2N2CCOCC2)sc1C,.,14,14,42,51*,53*,34,42
CCCCOc1ccc2ccccc2c1C=O,22,29,27,45,36,.,.,.
SMILES,NALP1 inh,TIM10 inh,tim10-1 inh,tim23-1 inh,NLRP3 yeast inh,NALP3 yeast conf,Casp1 ASC ctr,NALP3 retest
COC(=O)C1C(C(=O)OC)C1(c1ccccc1)c1ccccc1 (centres undefined),0,23,29,24,-138,-38,.,.
Cc1ccc(C(=O)c2nocc2C(=O)c2cccs2)cc1,25,27,13,46,55*,60*,73*,42
CNc1nc(-c2ccccc2)nc(-c2ccccc2)c1C#N,23,-5,9,0,-5,.,.,.
O=[N+]([O-])c1cc2c(c(CSc3ncccn3)c1)OCOC2,13,0,-14,12,21,.,.,.
CCSC1(SCC)N=C(N)C2(C#N)C(c3ccc(F)cc3)C12C#N (centres undefined),15,20,30,29,59*,50*,65*,47
c1ccc(-c2nc(Sc3ncnc4c3cnn4-c3ccccc3)n[nH]2)cc1,4,18,27,31,50,69*,.,.
COCCN(C(=O)COC(=O)CCC(=O)c1ccc(Cl)cc1)c1c(N)n(Cc2ccccc2)c(=O)[nH]c1=O,12,-4,-8,4,7,.,.,.
O=S(=O)(c1ccc(N2CCCC2)cc1)C(F)(F)F,-12,6,6,21,56*,59*,59*,46
COc1ccccc1NC(=O)Nc1cccc(C)n1,22,-17,-10,12,66*,74*,55*,60*
COCCN(Cc1ccccc1)C(=O)c1cccc(S(=O)(=O)N(C)c2c(C)n(C)n(-c3ccccc3)c2=O)c1,.,-2,7,-22,5,.,.,.
N#C/C(=N\Nc1ccc(Cl)c(Cl)c1)C(=O)C1CC1,.,18,16,28,62*,87*,.,.
CCn1c(O)c(C=Nc2ccccc2)sc1=S,12,20,1,17,54*,58*,56*,60*
COc1ccc2nc(N3C(=O)CNC3=S)sc2c1,.,13,2,47,67*,35,.,.
COC(=O)c1cc(C(=O)c2cccc(Cl)c2Cl)cn1C,4,-10,0,17,61*,73*,63*,46
O=C(Nc1ccc(Cl)cc1)N1CCC(c2nc(-c3cccs3)no2)CC1,25,-19,32,45,29,.,.,.
O/N=C/c1cc(Br)cc(Br)c1OCc1ccccc1,.,-36,37,24,-102,-40,.,.
Cc1ccc(S(=O)(=O)N2CCN(C(=O)CN3C(=O)c4ccccc4C3=O)CC2)c(C)c1,.,-6,-2,-5,9,.,.,.
O=C(O)/C=C\C(=O)Nc1cccc(C(=O)Nc2cccc(O)c2)c1,-6,1,2,2,-3,.,.,.
O=C(Nc1ccccc1)Nc1cc(Cl)cc(Cl)c1,5,1,-12,-8,56*,77*,68*,78*
Cc1cc(Cl)ccc1NC(=S)NCCc1ccc(Cl)cc1,6,23,35,42,14,.,.,.
C/C(=N\NC(=S)NCc1ccccc1)c1ccc2ccccc2c1OC(F)F,-5,39,25,34,56*,16,.,.
CC(C)c1cccc(C(C)C)c1OCCCCCN1CCOCC1,.,-22,-53,-16,69*,74*,78*,66*
CCc1ccc(OCC(=O)NCc2ccco2)c(Br)c1,18,-8,39,30,51*,46,44,46

# Bioassay records deposited in PubChem by Sanford-Burnham Center for Chemical Genomics.
